From PubChem BioAssay AID1159580 (chemical genetic matrix, 2015)
Out of some 5,500 compounds screened, about 2,000 (36%) were called active. Roughly 18% stayed inconclusive and do not appear here. Cut-off read from the data, not from the text of the source: active = normalized growth mostly below about 0.91 (no sharp cut-off); inconclusive = no clear call, values can overlap the other calls; inactive = mostly above about 0.92. The list shows a part of the results.

Test: chemical genetic growth profiling, strain panel (AID 1159580);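 note: tested at 20 µM; growth read once vehicle control cultures reached saturation at 30 °C; 1 = growth at the plate median or of vehicle wells; lower values mean less growth of the strain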
Details: growth OD
[1] = S. cerevisiae deletion strains, locus YAL013W, strain DEP1, hits give low values
[2] = S. cerevisiae deletion strains, locus YBR229C, strain ROT2, hits give low values
[3] = S. cerevisiae deletion strains, locus YDL101C, strain DUN1, hits give low values
[4] = S. cerevisiae deletion strains, locus YDR150W, strain NUM1, hits give low values
[5] = S. cerevisiae deletion strains, locus YEL061C, strain CIN8, hits give low values
[6] = S. cerevisiae deletion strains, locus YGR078C, strain PAC10, hits give low values
[7] = S. cerevisiae deletion strains, locus YHR030C, strain SLT2, hits give low values
[8] = S. cerevisiae deletion strains, locus YHR087W, strain rtc3, hits give low values
[9] = S. cerevisiae deletion strains, locus YJR043C, strain POL32, hits give low values
[10] = S. cerevisiae deletion strains, locus YJR075W, strain HOC1, hits give low values
[11] = S. cerevisiae deletion strains, locus YKL190W, strain CNB1, hits give low values
[12] = S. cerevisiae deletion strains, locus YLR039C, strain RIC1, hits give low values
[13] = S. cerevisiae deletion strains, locus YLR058C, strain SHM2 (second series), hits give low values
[14] = S. cerevisiae deletion strains, locus YLR085C, strain ARP6, hits give low values
[15] = S. cerevisiae deletion strains, locus YLR262C, strain YPT6, hits give low values
[16] = S. cerevisiae deletion strains, locus YML094W, strain GIM5, hits give low values
[17] = S. cerevisiae deletion strains, locus YMR219W, strain ESC1, hits give low values
[18] = S. cerevisiae deletion strains, locus YMR263W, strain SAP30, hits give low values
[19] = S. cerevisiae deletion strains, locus YMR307W, strain GAS1, hits give low values
[20] = S. cerevisiae deletion strains, locus YNL153C, strain GIM3, hits give low values
[21] = S. cerevisiae deletion strains, locus YNL298W, strain CLA4 (second series), hits give low values
[22] = S. cerevisiae deletion strains, locus YNL322C, strain KRE1, hits give low values
[23] = S. cerevisiae deletion strains, locus YNR030W, strain Alg12, hits give low values
[24] = S. cerevisiae deletion strains, locus YPL055C, strain LGE1, hits give low values
[25] = S. cerevisiae deletion strains, locus YPL241C, strain CIN2, hits give low values
[26] = S. cerevisiae deletion strains, locus YPR135W, strain CTF4, hits give low values
[27] = S. cerevisiae strains, strain wild type, hits give low values

Measured: normalized growth

CCn1nc(C)cc1C(=O)O
inactive: [1] 0.992 | [2] 1.01 | [3] 1.03 | [4] 0.914 | [5] 1.03 | [6] 1.02 | [7] 1.07 | [8] 1.01 | S. cerevisiae deletion strains, locus YJL187C, strain SWE1, hits give low values 1.02 | [9] 0.962 | [10] 1.02 | [11] 1.02 | [12] 1.1 | [13] 1.02 | [15] 1.07 | [16] 1.02 | [17] 1.01 | [18] 0.987 | [19] 1.24 | [20] 1 | [21] 1.04 | [22] 0.999 | [23] 1.02 | [24] 0.931 | [25] 1.03 | [26] 0.994 | [27] 1.02
active: [14] 1.3 [resistant]

CCOC(=O)c1nnc2cc(C)nn2c1C
inactive: [1] 0.981 | [2] 1.01 | [3] 0.98 | [4] 0.951 | [5] 1 | [6] 1 | [7] 1.01 | [8] 1 | [9] 0.987 | [10] 1.03 | [11] 0.995 | [12] 1.04 | [13] 1.01 | [14] 1 | [15] 1.06 | [16] 0.968 | [17] 1 | [18] 0.95 | [19] 0.989 | S. cerevisiae deletion strains, locus YNL128W, strain TEP1, hits give low values 1.01 | [20] 0.988 | [21] 1.03 | [22] 1 | [23] 1.03 | [24] 0.923 | [25] 0.986 | [26] 1 | [27] 1.02
